# Experimental data taken from paper PMC7862700, “An all-to-all approach to the identification of sequence-specific readers for epigenetic DNA modifications on cytosine”.
# Tests used:
# Assay in all cases: DAPPL (digital affinity profiling via proximity ligation, sequencing); 10 mM Tris-HCl pH 7.5, 50 mM NaCl, 1 mM DTT, 4% glycerol, room temperature, 30 min; GST-TFs on glutathione beads, 16-mer random dsDNA library, 0.1% formaldehyde crosslink after washing; high values mean tight binding
# FLI1 = target: T1, FLI1 (Homo sapiens, UniProt Q01543 1-452); details: protein: recombinant; tags: N-terminal GST; dsDNA, one strand shown
# T1 sequence: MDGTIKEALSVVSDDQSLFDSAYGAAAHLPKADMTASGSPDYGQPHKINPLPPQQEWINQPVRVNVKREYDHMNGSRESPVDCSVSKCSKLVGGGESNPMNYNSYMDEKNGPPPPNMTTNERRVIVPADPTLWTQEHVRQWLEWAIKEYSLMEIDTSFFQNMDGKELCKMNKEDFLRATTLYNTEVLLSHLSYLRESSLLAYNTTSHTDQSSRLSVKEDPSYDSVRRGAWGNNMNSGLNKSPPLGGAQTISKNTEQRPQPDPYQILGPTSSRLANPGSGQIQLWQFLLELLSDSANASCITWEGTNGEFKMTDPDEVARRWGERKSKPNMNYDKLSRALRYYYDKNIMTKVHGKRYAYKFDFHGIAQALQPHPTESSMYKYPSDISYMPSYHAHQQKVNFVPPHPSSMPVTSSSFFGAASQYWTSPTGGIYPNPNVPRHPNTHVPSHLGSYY
# How it was run: (§1)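 Human transcription factors were made in yeast as GST fusions, captured on glutathione beads and barcoded with DNA. With a tag-only sample included, the pool was incubated with 200 nmole of a random double-stranded 16-mer DNA library in Tris/NaCl/DTT/glycerol buffer at room temperature for 30 min, then crosslinked with 0.1% formaldehyde after washing, ligated by proximity, amplified and sequenced. For binding signal, each hexamer's read frequency for a factor is divided by its frequency for the tag-only sample.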
# ELK1 = target: T2, ELK1 (Homo sapiens, UniProt P19419 1-428); details: protein: recombinant; tags: N-terminal GST; dsDNA, one strand shown
# T2 sequence: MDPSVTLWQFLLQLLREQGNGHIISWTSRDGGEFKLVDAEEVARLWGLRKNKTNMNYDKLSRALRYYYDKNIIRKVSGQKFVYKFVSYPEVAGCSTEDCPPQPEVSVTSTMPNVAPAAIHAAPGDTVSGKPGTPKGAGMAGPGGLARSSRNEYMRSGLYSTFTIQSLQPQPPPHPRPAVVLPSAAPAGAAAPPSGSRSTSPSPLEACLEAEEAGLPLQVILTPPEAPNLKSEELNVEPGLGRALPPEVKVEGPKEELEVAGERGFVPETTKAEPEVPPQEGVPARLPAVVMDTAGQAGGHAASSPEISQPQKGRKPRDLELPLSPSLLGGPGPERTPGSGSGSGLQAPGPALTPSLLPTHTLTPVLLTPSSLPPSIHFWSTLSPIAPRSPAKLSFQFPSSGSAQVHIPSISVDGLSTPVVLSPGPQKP
# How it was run: as §1
# GABPA = target: T3, GABPA (Homo sapiens, UniProt Q06546 1-454); details: protein: recombinant; tags: N-terminal GST; dsDNA, one strand shown
# T3 sequence: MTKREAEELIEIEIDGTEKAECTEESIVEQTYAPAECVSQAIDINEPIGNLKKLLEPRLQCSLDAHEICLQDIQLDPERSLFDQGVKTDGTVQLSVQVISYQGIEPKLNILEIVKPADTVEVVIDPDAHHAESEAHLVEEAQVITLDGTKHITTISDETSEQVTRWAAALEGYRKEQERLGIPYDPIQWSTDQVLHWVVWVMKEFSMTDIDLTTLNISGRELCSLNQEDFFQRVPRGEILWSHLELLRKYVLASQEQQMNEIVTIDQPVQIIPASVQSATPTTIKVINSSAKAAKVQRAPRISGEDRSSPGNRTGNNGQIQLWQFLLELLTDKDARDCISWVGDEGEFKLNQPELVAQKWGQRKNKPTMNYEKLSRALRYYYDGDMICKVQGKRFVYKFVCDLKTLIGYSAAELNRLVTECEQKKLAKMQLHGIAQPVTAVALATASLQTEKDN
# How it was run: as §1
# ERG = target: T4, ERG (Homo sapiens, UniProt P11308 1-479); details: protein: recombinant; tags: N-terminal GST; dsDNA, one strand shown
# T4 sequence: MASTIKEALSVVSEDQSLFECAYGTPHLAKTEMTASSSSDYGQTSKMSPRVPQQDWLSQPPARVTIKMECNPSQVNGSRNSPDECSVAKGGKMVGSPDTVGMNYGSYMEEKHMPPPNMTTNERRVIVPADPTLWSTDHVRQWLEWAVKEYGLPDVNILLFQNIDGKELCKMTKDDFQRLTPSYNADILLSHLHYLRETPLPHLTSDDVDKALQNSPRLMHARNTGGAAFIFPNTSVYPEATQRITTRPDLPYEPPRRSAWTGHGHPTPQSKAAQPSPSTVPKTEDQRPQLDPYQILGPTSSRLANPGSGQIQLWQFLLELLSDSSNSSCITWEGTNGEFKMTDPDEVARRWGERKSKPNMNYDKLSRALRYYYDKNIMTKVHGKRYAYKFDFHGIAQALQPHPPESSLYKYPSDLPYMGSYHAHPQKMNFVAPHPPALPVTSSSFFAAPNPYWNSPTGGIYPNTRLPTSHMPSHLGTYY
# How it was run: as §1
# ELF1 = ELF1 (Homo sapiens, UniProt P32519 1-619); details: protein: recombinant; tags: N-terminal GST; dsDNA, one strand shown
# How it was run: as §1
# EHF = target: T5, EHF (Homo sapiens, UniProt Q9NZC4 1-300); details: protein: recombinant; tags: N-terminal GST; dsDNA, one strand shown
# T5 sequence: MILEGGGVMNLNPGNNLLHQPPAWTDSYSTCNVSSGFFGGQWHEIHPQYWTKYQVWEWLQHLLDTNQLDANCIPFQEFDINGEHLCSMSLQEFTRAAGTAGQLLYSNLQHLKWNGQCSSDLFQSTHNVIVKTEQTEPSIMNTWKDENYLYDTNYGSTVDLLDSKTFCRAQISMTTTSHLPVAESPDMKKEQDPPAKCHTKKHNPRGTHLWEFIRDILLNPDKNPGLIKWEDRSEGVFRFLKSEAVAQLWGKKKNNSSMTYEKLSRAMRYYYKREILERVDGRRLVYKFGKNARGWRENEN
# How it was run: as §1
# SPI1 = SPI1 (Homo sapiens, UniProt P17947 1-270); details: protein: recombinant; tags: N-terminal GST; dsDNA, one strand shown
# How it was run: as §1
# SPIB = SPIB (Homo sapiens, UniProt Q01892 1-262); details: protein: recombinant; tags: N-terminal GST; dsDNA, one strand shown
# How it was run: as §1
# FEV = target: T6, FEV (Homo sapiens, UniProt Q99581 1-238); details: protein: recombinant; tags: N-terminal GST; dsDNA, one strand shown
# T6 sequence: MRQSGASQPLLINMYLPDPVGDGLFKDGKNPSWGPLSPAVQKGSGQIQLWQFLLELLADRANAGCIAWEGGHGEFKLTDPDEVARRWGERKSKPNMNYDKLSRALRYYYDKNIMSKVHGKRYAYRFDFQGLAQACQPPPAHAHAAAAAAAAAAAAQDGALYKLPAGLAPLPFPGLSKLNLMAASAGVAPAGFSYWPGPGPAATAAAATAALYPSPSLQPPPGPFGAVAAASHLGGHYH
# How it was run: as §1
# ETV5 = ETV5 (Homo sapiens, UniProt P41161 1-510); details: protein: recombinant; tags: N-terminal GST; dsDNA, one strand shown
# How it was run: as §1
# HSF1 = HSF1 (Homo sapiens, UniProt Q00613 1-529); details: protein: recombinant; tags: N-terminal GST; chain copies: 3; dsDNA, one strand shown
# How it was run: as §1
# SPIC = target: T7, SPIC (Homo sapiens, UniProt Q8N5J4 1-248); details: protein: recombinant; tags: N-terminal GST; dsDNA, one strand shown
# T7 sequence: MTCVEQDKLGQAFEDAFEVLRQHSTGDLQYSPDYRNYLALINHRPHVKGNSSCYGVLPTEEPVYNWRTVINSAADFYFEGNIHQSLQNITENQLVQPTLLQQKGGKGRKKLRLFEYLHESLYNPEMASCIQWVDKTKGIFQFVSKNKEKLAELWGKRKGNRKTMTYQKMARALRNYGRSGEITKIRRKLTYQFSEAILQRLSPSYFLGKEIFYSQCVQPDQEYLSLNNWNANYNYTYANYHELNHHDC
# How it was run: as §1
# ELF4 = ELF4 (Homo sapiens, UniProt Q99607 1-663); details: protein: recombinant; tags: N-terminal GST; dsDNA, one strand shown
# How it was run: as §1
# ELK4 = target: T8, ELK4 (Homo sapiens, UniProt P28324-2 1-405); details: protein: recombinant; tags: N-terminal GST; dsDNA, one strand shown
# T8 sequence: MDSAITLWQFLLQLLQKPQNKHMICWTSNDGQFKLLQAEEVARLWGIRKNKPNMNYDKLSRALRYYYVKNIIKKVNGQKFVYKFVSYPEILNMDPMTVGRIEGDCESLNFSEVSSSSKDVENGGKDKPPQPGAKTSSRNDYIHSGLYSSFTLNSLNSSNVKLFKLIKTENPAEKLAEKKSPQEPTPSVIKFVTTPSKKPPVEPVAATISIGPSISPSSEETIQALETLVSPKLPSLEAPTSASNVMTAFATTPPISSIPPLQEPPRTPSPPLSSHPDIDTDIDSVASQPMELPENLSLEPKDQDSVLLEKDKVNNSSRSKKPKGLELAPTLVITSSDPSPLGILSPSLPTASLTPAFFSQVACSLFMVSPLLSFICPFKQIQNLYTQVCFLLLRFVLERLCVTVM
# How it was run: as §1
# ETV2 = target: T9, ETV2 (Homo sapiens, UniProt O00321 1-342); details: protein: recombinant; tags: N-terminal GST; dsDNA, one strand shown
# T9 sequence: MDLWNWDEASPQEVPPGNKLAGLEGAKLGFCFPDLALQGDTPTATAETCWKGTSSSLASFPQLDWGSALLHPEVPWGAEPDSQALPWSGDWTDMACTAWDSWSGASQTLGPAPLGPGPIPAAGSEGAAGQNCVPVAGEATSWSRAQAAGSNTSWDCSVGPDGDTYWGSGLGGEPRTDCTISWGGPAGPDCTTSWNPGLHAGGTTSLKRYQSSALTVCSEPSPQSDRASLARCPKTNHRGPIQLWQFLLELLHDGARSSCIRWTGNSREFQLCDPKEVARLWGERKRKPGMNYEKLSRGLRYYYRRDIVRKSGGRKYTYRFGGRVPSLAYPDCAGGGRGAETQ
# How it was run: as §1
# ELF3 = target: T10, ELF3 (Homo sapiens, UniProt P78545 1-371); details: protein: recombinant; tags: N-terminal GST; dsDNA, one strand shown
# T10 sequence: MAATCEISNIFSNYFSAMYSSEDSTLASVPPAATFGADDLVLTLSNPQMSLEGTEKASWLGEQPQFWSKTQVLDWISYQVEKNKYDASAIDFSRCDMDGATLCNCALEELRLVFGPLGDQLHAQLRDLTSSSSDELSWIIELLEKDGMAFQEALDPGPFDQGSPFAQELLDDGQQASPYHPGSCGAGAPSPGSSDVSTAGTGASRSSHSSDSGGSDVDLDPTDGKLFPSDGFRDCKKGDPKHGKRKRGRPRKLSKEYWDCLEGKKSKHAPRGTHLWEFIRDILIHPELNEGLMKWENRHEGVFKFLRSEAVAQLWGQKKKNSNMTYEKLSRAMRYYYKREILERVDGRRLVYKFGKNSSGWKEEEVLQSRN
# How it was run: as §1
# CRX = CRX (Homo sapiens, UniProt O43186 1-299); details: protein: recombinant; tags: N-terminal GST; dsDNA, one strand shown
# How it was run: as §1
# ETV1 = ETV1 (Homo sapiens, UniProt P50549 1-477); details: protein: recombinant; tags: N-terminal GST; dsDNA, one strand shown
# How it was run: as §1
# Sequence of HSF1 (Q00613 whole entry): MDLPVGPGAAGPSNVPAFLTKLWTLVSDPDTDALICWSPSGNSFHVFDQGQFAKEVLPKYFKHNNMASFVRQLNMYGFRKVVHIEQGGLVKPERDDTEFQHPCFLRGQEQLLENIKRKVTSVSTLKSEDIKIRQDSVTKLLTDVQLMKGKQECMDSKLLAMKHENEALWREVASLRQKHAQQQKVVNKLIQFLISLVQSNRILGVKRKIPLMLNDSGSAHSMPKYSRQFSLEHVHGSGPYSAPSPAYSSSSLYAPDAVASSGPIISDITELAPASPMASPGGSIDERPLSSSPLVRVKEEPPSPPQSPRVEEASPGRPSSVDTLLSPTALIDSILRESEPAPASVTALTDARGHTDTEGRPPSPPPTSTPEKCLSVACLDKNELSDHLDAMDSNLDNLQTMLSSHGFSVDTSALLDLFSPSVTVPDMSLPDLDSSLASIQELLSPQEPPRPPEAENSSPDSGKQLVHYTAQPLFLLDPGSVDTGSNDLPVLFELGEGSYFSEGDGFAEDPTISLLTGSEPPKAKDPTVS
# Sequence of ELF1 (P32519 whole entry): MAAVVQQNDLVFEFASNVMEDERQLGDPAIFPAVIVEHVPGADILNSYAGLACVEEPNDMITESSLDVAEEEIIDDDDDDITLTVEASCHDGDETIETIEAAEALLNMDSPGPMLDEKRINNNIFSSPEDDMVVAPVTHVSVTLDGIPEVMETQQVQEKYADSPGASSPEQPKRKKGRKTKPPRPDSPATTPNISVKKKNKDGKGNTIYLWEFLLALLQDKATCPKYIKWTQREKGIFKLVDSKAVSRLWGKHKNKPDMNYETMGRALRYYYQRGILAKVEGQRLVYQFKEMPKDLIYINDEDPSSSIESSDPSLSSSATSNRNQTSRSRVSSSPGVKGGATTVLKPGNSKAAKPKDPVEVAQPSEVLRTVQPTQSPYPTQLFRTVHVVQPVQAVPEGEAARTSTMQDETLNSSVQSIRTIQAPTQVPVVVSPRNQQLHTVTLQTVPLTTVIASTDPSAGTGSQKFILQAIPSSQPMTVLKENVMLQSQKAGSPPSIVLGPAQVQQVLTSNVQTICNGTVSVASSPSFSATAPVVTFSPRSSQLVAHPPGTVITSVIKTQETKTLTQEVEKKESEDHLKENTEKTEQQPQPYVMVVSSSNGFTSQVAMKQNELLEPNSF
# Sequence of CRX (O43186 whole entry): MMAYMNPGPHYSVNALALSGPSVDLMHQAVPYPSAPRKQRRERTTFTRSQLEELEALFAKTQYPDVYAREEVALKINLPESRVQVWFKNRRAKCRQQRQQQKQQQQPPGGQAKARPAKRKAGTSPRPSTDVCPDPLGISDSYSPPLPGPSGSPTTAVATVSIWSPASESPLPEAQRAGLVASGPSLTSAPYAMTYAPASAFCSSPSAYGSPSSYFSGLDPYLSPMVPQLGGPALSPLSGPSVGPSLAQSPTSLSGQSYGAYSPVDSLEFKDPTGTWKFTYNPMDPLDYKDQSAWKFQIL
# Sequence of SPIB (Q01892 whole entry): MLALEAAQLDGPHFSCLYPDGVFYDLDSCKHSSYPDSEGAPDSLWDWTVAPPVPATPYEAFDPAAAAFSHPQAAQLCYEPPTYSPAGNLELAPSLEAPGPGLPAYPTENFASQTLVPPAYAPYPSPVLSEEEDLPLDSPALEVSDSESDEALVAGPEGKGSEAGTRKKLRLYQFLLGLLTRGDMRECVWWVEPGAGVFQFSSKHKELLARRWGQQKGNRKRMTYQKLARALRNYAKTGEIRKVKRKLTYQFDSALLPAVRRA
# Sequence of ETV5 (P41161 whole entry): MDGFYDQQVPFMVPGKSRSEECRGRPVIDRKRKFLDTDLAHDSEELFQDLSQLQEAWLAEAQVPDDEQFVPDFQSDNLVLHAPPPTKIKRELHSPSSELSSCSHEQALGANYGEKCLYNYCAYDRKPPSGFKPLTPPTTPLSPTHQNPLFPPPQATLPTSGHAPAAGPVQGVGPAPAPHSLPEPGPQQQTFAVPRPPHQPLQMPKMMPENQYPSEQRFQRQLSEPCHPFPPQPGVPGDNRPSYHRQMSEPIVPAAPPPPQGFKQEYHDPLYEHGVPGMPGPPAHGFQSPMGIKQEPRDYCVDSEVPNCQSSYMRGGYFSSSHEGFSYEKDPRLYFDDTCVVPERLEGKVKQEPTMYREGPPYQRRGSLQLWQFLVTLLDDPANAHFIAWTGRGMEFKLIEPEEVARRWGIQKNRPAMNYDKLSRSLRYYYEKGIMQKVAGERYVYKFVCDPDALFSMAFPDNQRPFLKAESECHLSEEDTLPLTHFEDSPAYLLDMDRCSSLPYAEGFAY
# Sequence of ETV1 (P50549 whole entry): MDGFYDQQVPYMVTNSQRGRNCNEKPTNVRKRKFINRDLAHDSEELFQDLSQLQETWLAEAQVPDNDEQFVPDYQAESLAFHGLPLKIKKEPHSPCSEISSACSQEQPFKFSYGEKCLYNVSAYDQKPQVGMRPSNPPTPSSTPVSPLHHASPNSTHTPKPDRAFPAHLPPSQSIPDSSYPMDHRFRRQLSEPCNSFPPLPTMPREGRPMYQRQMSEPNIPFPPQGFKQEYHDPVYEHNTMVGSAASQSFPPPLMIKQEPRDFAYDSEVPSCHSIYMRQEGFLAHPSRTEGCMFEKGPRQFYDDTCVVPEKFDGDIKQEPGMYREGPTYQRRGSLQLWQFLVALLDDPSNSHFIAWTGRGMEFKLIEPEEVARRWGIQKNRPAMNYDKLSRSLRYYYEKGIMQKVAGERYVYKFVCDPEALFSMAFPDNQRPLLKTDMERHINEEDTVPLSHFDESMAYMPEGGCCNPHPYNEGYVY
# Sequence of ELF4 (Q99607 whole entry): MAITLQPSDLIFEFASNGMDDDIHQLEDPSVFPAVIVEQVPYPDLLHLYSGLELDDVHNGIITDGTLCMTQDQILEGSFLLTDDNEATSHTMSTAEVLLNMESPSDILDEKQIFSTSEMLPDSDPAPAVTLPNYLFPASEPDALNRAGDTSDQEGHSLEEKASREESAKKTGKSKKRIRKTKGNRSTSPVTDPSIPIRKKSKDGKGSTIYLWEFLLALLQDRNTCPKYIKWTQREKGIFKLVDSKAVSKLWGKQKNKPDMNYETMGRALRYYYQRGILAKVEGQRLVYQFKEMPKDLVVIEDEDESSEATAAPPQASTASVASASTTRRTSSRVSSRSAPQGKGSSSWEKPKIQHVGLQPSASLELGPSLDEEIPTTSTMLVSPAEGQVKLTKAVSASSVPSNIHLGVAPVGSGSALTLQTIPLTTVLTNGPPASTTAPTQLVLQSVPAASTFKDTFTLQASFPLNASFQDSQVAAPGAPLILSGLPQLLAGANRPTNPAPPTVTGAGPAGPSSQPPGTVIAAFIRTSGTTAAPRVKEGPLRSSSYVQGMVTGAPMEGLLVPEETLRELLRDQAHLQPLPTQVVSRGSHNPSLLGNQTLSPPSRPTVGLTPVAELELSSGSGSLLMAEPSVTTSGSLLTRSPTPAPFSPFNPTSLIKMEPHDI
sequence,measurement,setting,value
GCTTAG,binding signal,FLI1,"1.14 fold enrichment (6-mer frequency, TF over GST control)"
same,binding signal,ELK1,"1.06 fold enrichment (6-mer frequency, TF over GST control)"
same,binding signal,GABPA,"1.19 fold enrichment (6-mer frequency, TF over GST control)"
same,binding signal,ERG,"1.18 fold enrichment (6-mer frequency, TF over GST control)"
same,binding signal,ELF1,"1.15 fold enrichment (6-mer frequency, TF over GST control)"
same,binding signal,EHF,"1.11 fold enrichment (6-mer frequency, TF over GST control)"
same,binding signal,SPI1,"1.1 fold enrichment (6-mer frequency, TF over GST control)"
same,binding signal,SPIB,"1.09 fold enrichment (6-mer frequency, TF over GST control)"
same,binding signal,FEV,"1.08 fold enrichment (6-mer frequency, TF over GST control)"
same,binding signal,ETV5,"1.13 fold enrichment (6-mer frequency, TF over GST control)"
same,binding signal,HSF1,"1.78 fold enrichment (6-mer frequency, TF over GST control)"
same,binding signal,SPIC,"1.12 fold enrichment (6-mer frequency, TF over GST control)"
same,binding signal,ELF4,"1.1 fold enrichment (6-mer frequency, TF over GST control)"
same,binding signal,ELK4,"1.17 fold enrichment (6-mer frequency, TF over GST control)"
same,binding signal,ETV2,"1.08 fold enrichment (6-mer frequency, TF over GST control)"
same,binding signal,ELF3,"1.09 fold enrichment (6-mer frequency, TF over GST control)"
same,binding signal,CRX,"2.49 fold enrichment (6-mer frequency, TF over GST control)"
same,binding signal,ETV1,"1.27 fold enrichment (6-mer frequency, TF over GST control)"
